Source: PMC4336329 (PLoS ONE, 2015)
In all, about 310,000 compounds went through this assay and about 14,000 (4.5%) showed an effect of 50% or more. Effects have a minus sign here. The entries come from a sample that favours strong results as a whole.

Target: human ether-à-go-go-related gene (hERG) potassium channel (human, UniProt Q12809)
Experiment: primary screen, population patch clamp on CHO cells stably expressing hERG; higher = less effect of the substance
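Also: peak tail current of the secondary pulse compared with the same well before compound.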

Chain of human ether-à-go-go-related gene (hERG) potassium channel (Q12809 whole entry, looked up): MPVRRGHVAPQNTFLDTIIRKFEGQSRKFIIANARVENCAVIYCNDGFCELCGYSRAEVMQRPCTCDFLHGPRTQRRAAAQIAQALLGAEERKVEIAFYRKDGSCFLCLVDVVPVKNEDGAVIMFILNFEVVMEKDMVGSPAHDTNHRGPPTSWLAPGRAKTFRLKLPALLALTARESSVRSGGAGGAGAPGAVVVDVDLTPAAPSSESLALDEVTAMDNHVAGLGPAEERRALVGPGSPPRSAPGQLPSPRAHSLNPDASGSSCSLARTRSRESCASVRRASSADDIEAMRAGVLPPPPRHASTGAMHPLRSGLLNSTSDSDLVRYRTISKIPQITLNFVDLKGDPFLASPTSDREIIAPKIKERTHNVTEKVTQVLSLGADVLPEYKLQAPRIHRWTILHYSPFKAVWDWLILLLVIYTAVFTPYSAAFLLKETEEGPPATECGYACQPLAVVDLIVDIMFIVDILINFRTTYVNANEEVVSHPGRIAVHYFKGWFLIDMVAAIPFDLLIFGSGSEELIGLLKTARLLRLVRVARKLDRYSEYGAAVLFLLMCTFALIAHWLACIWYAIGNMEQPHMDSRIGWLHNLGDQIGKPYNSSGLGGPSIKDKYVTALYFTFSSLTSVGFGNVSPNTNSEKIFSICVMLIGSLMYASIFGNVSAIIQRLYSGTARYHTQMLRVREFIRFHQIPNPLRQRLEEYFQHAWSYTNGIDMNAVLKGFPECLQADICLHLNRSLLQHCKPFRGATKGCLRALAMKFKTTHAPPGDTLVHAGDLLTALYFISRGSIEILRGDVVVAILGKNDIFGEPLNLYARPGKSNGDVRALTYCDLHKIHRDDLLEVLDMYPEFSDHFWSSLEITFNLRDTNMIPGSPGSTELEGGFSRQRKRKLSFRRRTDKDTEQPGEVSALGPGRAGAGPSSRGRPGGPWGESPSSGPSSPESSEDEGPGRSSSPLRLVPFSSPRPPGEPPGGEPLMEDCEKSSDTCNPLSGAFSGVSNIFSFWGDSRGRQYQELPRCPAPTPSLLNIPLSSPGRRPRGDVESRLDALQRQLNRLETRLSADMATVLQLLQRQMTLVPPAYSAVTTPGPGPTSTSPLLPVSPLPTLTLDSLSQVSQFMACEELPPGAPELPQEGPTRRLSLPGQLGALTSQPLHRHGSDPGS

| SMILES | hERG current change (%, negative = inhibition) at 10uM [%] |
| --- | --- |
| c1ccc(-c2noc(-c3ccc4c(c3)OCO4)n2)cc1 | -3.33 |
| CN(C)S(=O)(=O)c1cccc(-c2nn(-c3ccccc3)cc2/C=C(/C#N)C(=O)NCc2ccco2)c1 | -26.9 |
| CCCCCCc1ccc(N2C[C@H](Cc3ccccc3)[C@@H](CC(=O)NCc3ccc(OC)cc3)C2=O)cc1 | -4.42 |
| CC(C)c1onc(C(=O)N2CCN(c3ccc(F)cc3)CC2)c1[N+](=O)[O-] | -19.9 |
| CCCN1CCC(=O)N([C@H](COc2ccccc2)CC(C)C)CC1 | -81.9 |
| Cc1ccc(N2C(=O)CC(c3ccsc3)C3=C2CC(C)(C)CC3=O)cc1 (centres unmarked) | 3.75 |
| CCCOc1ccc(C(=O)N/N=C/c2ccc(-c3ccc(S(=O)(=O)Nc4ncccn4)cc3)o2)cc1 | -7.38 |
| c1ccc(-c2noc(-c3ccc4ccccc4c3)n2)cc1 | 11.9 |
| CC(C)c1ccc(Oc2cccc(C(=O)/C(C#N)=C/N(C)C)c2)cc1 | -14.6 |
| COC(=O)C1=C(N)Oc2cc(C)n(Cc3ccncc3)c(=O)c2C1c1cccnc1 (centres unmarked) | -14.8 |
| O=C(Nc1ccc(C(F)(F)F)cc1)c1cc(-c2cccnc2)nc2ccc(Br)cc12 | -16.2 |
| CNCC1(c2ccccc2)CCCC1.Cl | 15.1 |
| CCn1c(CSc2nc3ccccc3s2)nnc1SCC(=O)c1ccc(Cl)cc1 | 6.76 |
| COc1ccccc1NC(=O)C(C)N1C(=O)c2ccccc2C1=O (centres unmarked) | 5.76 |
| CC(C)Oc1cccc(C(=O)C2CCCN(Cc3cccn3-c3cccnc3)C2)c1 (centres unmarked) | -27.7 |
| CCOc1ccccc1CNS(=O)(=O)c1cc(-c2cc(C)no2)ccc1OC | -18.4 |
| O=C(c1cc2ncccn2n1)N1CCc2c([nH]c3ccccc23)C1c1ccccc1F (centres unmarked) | -5.11 |
| N#C/C(=C\c1c[nH]c2ccccc12)c1nnc2n1CCCCC2 | -29.5 |
| NC(=O)CC(NC(=O)Cc1ccc(Br)cc1)c1ccc(N2CCc3ccccc3C2)c([N+](=O)[O-])c1 (centres unmarked) | -2.08 |
| O=C(c1ccccc1)N1CN2CN(C(=O)c3ccccc3)CC([N+](=O)[O-])(C2)C1 | 21.8 |
| O=C(Nc1ccc(Cl)c(Cl)c1)N(CCCN1CCOCC1)Cc1cccs1 | -78 |
| Cc1ccccc1S(=O)(=O)Cc1ccc(C(=O)NCCCN2CCN(C)CC2)o1 | -1.6 |
| O=C(CN1CCN(C(=O)C2CCCO2)CC1)Nc1cc(Cl)ccc1Cl (centres unmarked) | -61.9 |

| SMILES | hERG current change (%, negative = inhibition) at 10uM [%] |
| --- | --- |
| Cc1ccc(C(=O)C[n+]2ccc(Cc3ccccc3)cc2)cc1.[Cl-] | -73.6 |
| O=[N+]([O-])c1cccc(/C=N/NC2=NCCCCC2)c1 | -83 |
| CCOC(=O)c1sc(NC(=O)C2C3C=CC(C3)C2C(=O)O)nc1C (centres unmarked) | 16.2 |
| Cc1cc(C)c[n+](CC(=O)c2ccc(-c3ccccc3)cc2)c1.[Br-] | -45.3 |
| Cn1c(-c2ccc(F)cc2)cnc1NCc1ccccc1 | -46.7 |
| CC1CCCCN1C(=O)COC(=O)c1cccc(NS(=O)(=O)c2ccccc2)c1 (centres unmarked) | 0.629 |
| COc1ccccc1-c1c(C)nn2c(-c3ccccc3)cc(C)nc12 | 3.05 |
| Cc1ccc(C(=O)Nc2cc(C(F)(F)F)ccc2-n2cncn2)o1 | -9.88 |
| CCN(CC)CCCC(C)NC(=O)c1c(NC(=O)c2ccccc2)sc2c1CCCC2.O=C(O)C(=O)O (centres unmarked) | -76.9 |
| CCOCCCN(C(=O)c1snc(C(N)=O)c1N)C(C(=O)NC(C)(C)C)c1ccc(Cl)cc1 (centres unmarked) | -33.1 |
| O=c1c(Cc2ccc(Cl)cc2)c(O)ccn1Cc1cccs1 | 4.04 |
| O=C(Nn1c(C2CC2)nc2ccccc2c1=O)c1ccco1 | -8.14 |
| CCOc1ccc(CCN2CN(CC)CNC2=S)cc1OCC | -0.457 |
| COc1cc(C(=O)N/N=C(\C)Cn2nc([N+](=O)[O-])cc2C)ccc1O | -21.1 |
| CC(C)Cc1nnc(NC(=O)CCC(=O)N2CCN(c3ccc(F)cc3)CC2)s1 | 1.08 |
| CCc1ccc2oc(=O)cc(CN3CCCCC3C)c2c1.Cl (centres unmarked) | -16.7 |
| Cl.O=[N+]([O-])c1ccccc1/C=N/NC1=NCCCCC1 | -39.3 |
| CC(C)c1nc(=S)n(-c2ccccc2)[nH]1 | 17.5 |
| COc1ccc(C(=O)C2CCCN(Cc3cc(C)c(O)c(C)c3)C2)c(OC)c1 (centres unmarked) | -61 |
| CC1Sc2n(c3ccccc3[n+]2C)N=C1c1ccccc1.[Br-] (centres unmarked) | -49.6 |
| COc1ccc(C(=O)Nc2ccccc2N2CCN(C(=O)c3ccccc3)CC2)cc1Br | -8.68 |
| CCOC(=O)N1CCN(C(=O)CCN2C(=O)COc3ccccc32)CC1 | 0.87 |
| CCc1nnc(NC(=O)CSc2ccc(-c3ccccc3OC)nn2)s1 | -7.08 |

| SMILES | hERG current change (%, negative = inhibition) at 10uM [%] |
| --- | --- |
| COc1ccccc1C(=O)NNC(=O)c1nn(Cc2ccccc2)c(=O)c2ccccc12 | -14 |
| CN1CCN(C(=O)/C(=C\c2ccc3c(c2)OCO3)NC(=O)c2cccs2)CC1 | -76.8 |
| COC(=O)C1C2CCC(C2)C1C(=O)OCC(=O)c1ccc(C)cc1 (centres unmarked) | -19.5 |
| COc1ccc(CC(=O)Nc2c(C(=O)N3CCN(c4ccccc4OC)CC3)oc3ccccc23)cc1OC | -24.4 |
| O=C(N/N=C(\c1ccccc1)c1ccccn1)c1cccc([N+](=O)[O-])c1 | -65.6 |
| CCn1nc(C)c(/C=N/NC(=O)c2nc3nc(C)cc(C)n3n2)c1C | 14.1 |
| COc1ccc(C(=O)OCCc2sc[n+](CC(=O)c3ccccc3)c2C)cc1.[Br-] | -48.9 |
| COc1ccc2ccccc2c1CN(C)Cc1ccccc1.O=C(O)C(=O)O | -51.7 |
| CN1CCN(c2ccc(Cl)cc2NC(=O)c2ccc([N+](=O)[O-])cc2)CC1 | -10.6 |
| N#C/C(=C\C=C\c1ccccc1)c1nc(-c2ccc3c(c2)OCO3)cs1 | -3.96 |
| CCOC(=O)C1=C(CN2CCN(C(=O)c3ccco3)CC2)NC(=O)NC1c1ccc(OC)cc1 (centres unmarked) | -64.9 |
| CC(C)CCN1CCN(Cc2cccc(-n3cccn3)c2)CC1CCO (centres unmarked) | -57.6 |
| O=[N+]([O-])c1ccc(O)c(/C=N/n2c(-c3ccccc3)n[nH]c2=S)c1 | 17.9 |
| COc1ccc(CCN(C)C(=O)C2CCN(Cc3cccc(OC)c3OC)CC2)cc1OC.O=C(O)C(=O)O | -3.13 |
| O=C(CSc1nc2ccccc2o1)NC1CCCC1 | 16.5 |
| O=C(CCCC(=O)N(CC(=O)NC1CCCC1)Cc1ccc2c(c1)OCO2)Nc1ccccn1 | -26.5 |
| O=C(NCCc1cn2ccccc2n1)c1cc(COc2ccc3ncccc3c2)on1 | -65.7 |
| Cc1ccc(C(=O)O/N=C/c2c(Cl)n(C)c3ccccc23)cc1 | 16.2 |
| CC1=NN(Cc2cc(C(C)(C)C)c(O)c(C(C)(C)C)c2)C(=O)C1 | 17.2 |
| CCc1ccc(NC(=S)N2CCNC(=O)C2CC(=O)OC)cc1 (centres unmarked) | 7.17 |
| Br.CCCCCCCCCn1c2c(c(=N)c3c1CCC3)CCC2 | -74.1 |
| O=C(CCc1ccccc1)NCCCNC(=O)CCc1ccccc1 | 7.49 |
| COCCCN1C(=O)C(=O)/C(=C(/O)c2ccccc2)C1c1ccc(N(C)C)cc1 (centres unmarked) | 12.8 |

| SMILES | hERG current change (%, negative = inhibition) at 10uM [%] |
| --- | --- |
| COc1cccc(C(=O)Nc2ncc3c(n2)CC(c2ccc(OC)cc2OC)CC3=O)c1 (centres unmarked) | -17.3 |
| O=C(O)CSc1ccnc2cc(Cl)ccc12 | 16.2 |
| CCOc1ccc(C(N)=O)cc1OC | 6.13 |
| O=c1[nH]c2ccccc2nc1-c1cccs1 | 1.66 |
| Cc1cccc(-n2ccnc2SCC(=O)Nc2ccc3c(c2)OCCO3)c1 | -14 |
| Cc1nn(Cc2ccc(Cl)cc2)c(C)c1NC(=O)CCCn1nc(C)c([N+](=O)[O-])c1C | -64.5 |
| O=C(Cc1ccc(S(=O)(=O)N2CCCC2)s1)NC1CCCCCC1 | -31.4 |
| CC(C)(C)n1cn[nH]c1=S | 22 |
| Cc1cc(C)n2nc(SCC(=O)NC3CCCCC3)nc2n1 | 1.68 |
| COc1ccc(CN2CCCC(N3CCN(c4ccc(OC)cc4)CC3)C2)cc1 (centres unmarked) | -45 |
| COc1cc(C(=O)NCc2ccco2)c(Br)c(OC)c1OC | -4.22 |
| Clc1ccccc1CSc1nnc(-c2ccncc2)o1 | -14 |
| O=C(CSc1nnc(C2CC2)n1CC1CCCO1)Nc1ccc(Cl)cc1 (centres unmarked) | -56.8 |
| Cc1cc(N)n(-c2ccc(C(=O)O)cc2)n1.Cl | 13.6 |
| COc1ccc(C(=O)NC(C)CCc2ccccc2)cc1 (centres unmarked) | -2.64 |
| O=C(CSc1c2c(nc3cc(Cl)ccc13)CCCC2)NCCN1CCOCC1 | 3.58 |
| Cc1ccc(OCC(=O)N2CCN(CC3CC4C=CC3C4)CC2)cc1.O=C(O)C(=O)O (centres unmarked) | -24.3 |
| O=C(Nc1ccc(C(=O)N2CCOCC2)cc1)c1cccs1 | 19.7 |
| COc1ccc(NS(=O)(=O)c2cccc(C(=O)NNC(=O)NCCCl)c2)cc1 | 20.3 |
| Fc1ccc(N2CCN(C3=Nc4cccc5cccc3c45)CC2)cc1 | -77 |
